Among all 5,500 compounds or so, about 2,000 (36%) were called active. Inconclusive results (about 18%) are left out. Cut-off read from the data, not from the text of the source: active = normalized growth mostly below about 0.91 (no sharp cut-off); inconclusive = no clear call, values can overlap the other calls; inactive = mostly above about 0.92. The list shows a part of the results.
Assay: chemical genetic growth profiling, strain panel (AID 1159580);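 note: tested at 20 µM; growth read once vehicle control cultures reached saturation at 30 °C; 1 = growth at the plate median or of vehicle wells; lower values mean less growth of the strain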
Settings: growth OD

Measured: normalized growth

COC(=O)C[C@H]1C(C)(C)[C@@H](OC(C)=O)[C@@H]2CC3=C4CC(=O)O[C@@H](c5ccoc5)[C@]4(C)CCC3[C@@]1(C)C2=O (some centres not stated)
inactive: S. cerevisiae deletion strains, locus YJR066W, strain TOR1, active compounds read low 0.954 | S. cerevisiae deletion strains, locus YJR075W, strain HOC1, active compounds read low 0.997 | S. cerevisiae deletion strains, locus YKL009W, strain mrt4, active compounds read low 0.986 | S. cerevisiae deletion strains, locus YKL068W, active compounds read low 1 | S. cerevisiae deletion strains, locus YKL085W, strain MDH1 (second series), active compounds read low 0.993 | S. cerevisiae deletion strains, locus YKL085W, strain MDH1, active compounds read low 0.993 | S. cerevisiae deletion strains, locus YKL160W, strain elf1, active compounds read low 1.02 | S. cerevisiae deletion strains, locus YKR001C, strain vps1, active compounds read low 1.01 | S. cerevisiae deletion strains, locus YKR026C, strain gcn3, active compounds read low 0.992 | S. cerevisiae deletion strains, locus YKR091W, strain srl3, active compounds read low 0.996 | S. cerevisiae deletion strains, locus YLL001W, strain dnm1, active compounds read low 0.949 | S. cerevisiae deletion strains, locus YLL026W, active compounds read low 0.998 | S. cerevisiae deletion strains, locus YLL041C, strain sdh2, active compounds read low 0.997 | S. cerevisiae deletion strains, locus YLR027C, strain aat2, active compounds read low 0.998 | S. cerevisiae deletion strains, locus YLR039C, strain RIC1, active compounds read low 0.993 | S. cerevisiae deletion strains, locus YLR058C, strain SHM2, active compounds read low 1 | S. cerevisiae deletion strains, locus YLR102C, strain apc9, active compounds read low 1.01 | S. cerevisiae deletion strains, locus YLR113W, strain HOG1, active compounds read low 1.03 | S. cerevisiae deletion strains, locus YLR221C, strain rsa3, active compounds read low 0.961 | S. cerevisiae deletion strains, locus YLR258W, strain gsy2, active compounds read low 1.01 | S. cerevisiae deletion strains, locus YLR262C, strain YPT6 (second series), active compounds read low 1.02 | S. cerevisiae deletion strains, locus YLR268W, strain sec22, active compounds read low 0.993 | S. cerevisiae deletion strains, locus YLR320W, strain mms22, active compounds read low 0.978 | S. cerevisiae deletion strains, locus YLR330W, strain CHS5, active compounds read low 1 | S. cerevisiae deletion strains, locus YLR342W, strain FKS1 (second series), active compounds read low 1.02 | S. cerevisiae deletion strains, locus YLR342W, strain FKS1, active compounds read low 1.02 | S. cerevisiae deletion strains, locus YLR357W, strain rsc2, active compounds read low 1.01 | S. cerevisiae deletion strains, locus YLR370C, strain arc18, active compounds read low 0.986 | S. cerevisiae deletion strains, locus YLR371W, strain rom2, active compounds read low 0.983 | S. cerevisiae deletion strains, locus YLR384C, strain iki3, active compounds read low 0.985 | S. cerevisiae deletion strains, locus YLR418C, strain cdc73, active compounds read low 1.04 | S. cerevisiae deletion strains, locus YML016C, strain PPZ1, active compounds read low 0.992 | S. cerevisiae deletion strains, locus YML032C, strain rad52, active compounds read low 0.974 | S. cerevisiae deletion strains, locus YML120C, strain ndi1, active compounds read low 1.01 | S. cerevisiae deletion strains, locus YML124C, strain tub3, active compounds read low 1.01 | S. cerevisiae deletion strains, locus YMR058W, strain fet3, active compounds read low 0.993 | S. cerevisiae deletion strains, locus YMR078C, strain ctf18, active compounds read low 1.01 | S. cerevisiae deletion strains, locus YMR125W, strain sto1, active compounds read low 1.01 | S. cerevisiae deletion strains, locus YMR129W, active compounds read low 0.988 | S. cerevisiae deletion strains, locus YMR205C, strain PFK2, active compounds read low 1.02 | S. cerevisiae deletion strains, locus YMR223W, strain ubp8, active compounds read low 0.998 | S. cerevisiae deletion strains, locus YMR231W, strain pep5, active compounds read low 0.998 | S. cerevisiae deletion strains, locus YMR263W, strain SAP30, active compounds read low 1.01 | S. cerevisiae deletion strains, locus YMR307W, strain GAS1, active compounds read low 0.927 | S. cerevisiae deletion strains, locus YNL067W, strain RPL9B, active compounds read low 1.01 | S. cerevisiae deletion strains, locus YNL071W, strain lat1, active compounds read low 1 | S. cerevisiae deletion strains, locus YNL128W, strain TEP1, active compounds read low 0.99 | S. cerevisiae deletion strains, locus YNL153C, strain GIM3, active compounds read low 1.02 | S. cerevisiae deletion strains, locus YNL183C, strain NPR1, active compounds read low 0.958 | S. cerevisiae deletion strains, locus YNL209W, strain ssb2, active compounds read low 1 | S. cerevisiae deletion strains, locus YNL233W, strain BNI4, active compounds read low 1.01 | S. cerevisiae deletion strains, locus YNL248C, strain rpa49, active compounds read low 0.961 | S. cerevisiae deletion strains, locus YNL250W, strain rad50, active compounds read low 1 | S. cerevisiae deletion strains, locus YNL271C, strain bni1, active compounds read low 0.982 | S. cerevisiae deletion strains, locus YNL298W, strain CLA4, active compounds read low 1.01 | S. cerevisiae deletion strains, locus YNL307C, strain MCK1, active compounds read low 1.01 | S. cerevisiae deletion strains, locus YNL322C, strain KRE1 (second series), active compounds read low 1.01 | S. cerevisiae deletion strains, locus YNR049C, strain mso1, active compounds read low 0.994 | S. cerevisiae deletion strains, locus YNR052C, strain pop2, active compounds read low 1.01 | S. cerevisiae deletion strains, locus YOL012C, strain htz1 1.31 | S. cerevisiae deletion strains, locus YOL147C, strain pex11, active compounds read low 0.999 | S. cerevisiae deletion strains, locus YOR001W, strain rrp6, active compounds read low 0.939 | S. cerevisiae deletion strains, locus YOR061W, strain CKA2, active compounds read low 0.995 | S. cerevisiae deletion strains, locus YOR069W, strain VPS5, active compounds read low 1 | S. cerevisiae deletion strains, locus YOR070C, strain gyp1, active compounds read low 0.991 | S. cerevisiae deletion strains, locus YOR080W, strain dia2, active compounds read low 0.987 | S. cerevisiae deletion strains, locus YOR083W, strain WHI5, active compounds read low 1.02 | S. cerevisiae deletion strains, locus YOR106W, strain vam3, active compounds read low 1.02 | S. cerevisiae deletion strains, locus YOR136W, strain idh2, active compounds read low 0.987 | S. cerevisiae deletion strains, locus YOR144C, strain elg1, active compounds read low 0.998 | S. cerevisiae deletion strains, locus YOR184W, strain ser1, active compounds read low 0.987 | S. cerevisiae deletion strains, locus YOR231W, strain MKK1, active compounds read low 0.988 | S. cerevisiae deletion strains, locus YOR265W, strain rbl2, active compounds read low 1 | S. cerevisiae deletion strains, locus YOR270C, strain vph1, active compounds read low 0.888 | S. cerevisiae deletion strains, locus YOR290C, strain snf2, active compounds read low 1.03 | S. cerevisiae deletion strains, locus YOR316C, strain cot1, active compounds read low 1.01 | S. cerevisiae deletion strains, locus YPL051W, strain arl3, active compounds read low 1 | S. cerevisiae deletion strains, locus YPL078C, strain atp4, active compounds read low 1.01 | S. cerevisiae deletion strains, locus YPL106C, strain sse1, active compounds read low 1.04 | S. cerevisiae deletion strains, locus YPL240C, strain hsp82, active compounds read low 1 | S. cerevisiae deletion strains, locus YPL256C, strain CLN2, active compounds read low 0.983 | S. cerevisiae deletion strains, locus YPR119W, strain clb2, active compounds read low 0.996 | S. cerevisiae deletion strains, locus YPR141C, strain kar3, active compounds read low 1 | S. cerevisiae deletion strains, locus YPR163C, strain tif3, active compounds read low 1 | S. cerevisiae deletion strains, locus YPR167C, strain met16, active compounds read low 0.995 | S. cerevisiae deletion strains, strain wtn01, active compounds read low 0.978 | S. cerevisiae strains, strain wild type, active compounds read low 0.997
